Reference: PubChem BioAssay (NCATS)
Values joined by “and” are separate entries in the source; they are usually repeats but may differ in a detail not shown here. Equal entries are not always repeated. Records with an inconclusive call do not appear. Active and inactive are the calls of the source. Unless noted, calls come from the whole dose curve; as a rule, active = well fitted curve in the direction sought with a large enough effect; inconclusive = small, poorly fitted or top-dose-only effect, or another doubt; inactive = no such curve, though single readings can be large; an effect the other way counts as inactive or inconclusive.

Experiments:
[1] = biological target: Alpha-galactosidase A (Homo sapiens) (UniProt P06280); assay: Counterscreen for Glucocerebrosidase Inhibitors: qHTS Assay for Human alpha-Galactosidase at pH 4.5 (AID 992); note: 0% is about no effect
Sequence of Alpha-galactosidase A (Homo sapiens) (P06280 whole entry, looked up): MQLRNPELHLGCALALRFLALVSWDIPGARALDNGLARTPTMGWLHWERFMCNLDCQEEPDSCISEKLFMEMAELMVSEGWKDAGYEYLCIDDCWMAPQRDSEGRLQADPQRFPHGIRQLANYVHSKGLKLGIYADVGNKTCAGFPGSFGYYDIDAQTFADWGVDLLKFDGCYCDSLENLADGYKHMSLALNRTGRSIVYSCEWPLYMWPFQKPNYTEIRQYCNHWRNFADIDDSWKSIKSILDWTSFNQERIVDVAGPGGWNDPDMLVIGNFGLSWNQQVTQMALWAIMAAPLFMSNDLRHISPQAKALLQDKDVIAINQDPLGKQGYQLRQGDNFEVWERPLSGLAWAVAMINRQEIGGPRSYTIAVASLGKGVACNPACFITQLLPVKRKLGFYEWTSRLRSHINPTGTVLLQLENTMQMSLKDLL
In short: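 Each compound is preincubated briefly with 2 nM enzyme before substrate addition (80 uM); plates then sit 20 min at ambient temperature, are quenched with 1M NaOH/1M glycine, and read fluorometrically.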

[2] = biological target: alpha-glucosidase (Oryza sativa, rice) (UniProt Q653V4); assay: Counterscreen for Glucocerebrosidase Inhibitors: qHTS Assay for Rice alpha-Glucosidase at pH 5.0 (AID 997);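 note: 0% = full activity with enzyme and -100% = basal without enzyme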
In short: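 Endpoint fluorogenic assay at pH 5.0: compounds (0.7 nM to 77 uM) titrated against 4 nM rice enzyme and 400 uM 4-MU-alpha-glucoside for 20 min at room temperature; NaOH/glycine stop, read ex 365/em 440 nm, Hill-fitted AC50.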

[3] = Validation of Assay for Modulators of Lamin A Splicing (AID 1459; active = well fitted curve in the direction sought with a large enough effect in the signal ratio; the % refers to the signal ratio;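 note: cells exposed to compound for two days before reading; 0% is about no effect; ratio rise marks activators and ratio drop marks inhibitors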)
In short: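 Splicing correction read as GFP (500-530 nm) over DsRed2 (575-640 nm) object intensity after 48 h compound exposure of reporter HeLa S3 clones (600 cells/well, 2% FBS medium); ancitabine and cycloheximide titrations, 0.5% DMSO as vehicle.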

[4] = biological target: DNA repair nuclease/redox regulator APEX1 (Homo sapiens) (UniProt P27695); assay: qHTS Validation Assay for Inhibitors of the Human Apurinic/apyrimidinic Endonuclease 1 (APE1) (AID 1705;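 note: TAMRA fluorescence gain over two minutes as APE1 cuts a quenched THF abasic duplex; % is set by controls: 0 for no effect and ±100 for the full control effect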)
Sequence of DNA repair nuclease/redox regulator APEX1 (Homo sapiens) (P27695 whole entry, looked up): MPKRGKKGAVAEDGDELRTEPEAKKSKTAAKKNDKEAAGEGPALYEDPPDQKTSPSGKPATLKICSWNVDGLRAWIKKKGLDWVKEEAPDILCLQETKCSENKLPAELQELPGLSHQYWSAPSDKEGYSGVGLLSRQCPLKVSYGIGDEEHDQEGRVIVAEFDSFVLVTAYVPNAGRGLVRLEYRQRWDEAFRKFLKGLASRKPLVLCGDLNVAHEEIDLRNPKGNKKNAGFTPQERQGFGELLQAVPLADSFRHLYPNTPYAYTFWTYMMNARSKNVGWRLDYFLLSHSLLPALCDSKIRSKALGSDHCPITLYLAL
In short: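 Activity read as rising fluorescence (598 nm emission, 525 nm excitation) from incision of a TAMRA/BHQ-2 duplex carrying a THF abasic site (50 nM). Compound and enzyme sat 15 min at RT before substrate start; signal change between first and third 60-s reads.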

[5] = Counterscreen for APE1 Inhibitors: Fluorescent Dye Displacement Validation Assay (AID 1707);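 note: plate controls were ThO with dsDNA and no compound for no effect and ThO without dsDNA for full effect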
In short: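 Loss of Thiazole Orange fluorescence marks promiscuous DNA binders. The dye (250 nM) is mixed with 50 nM abasic-site dsDNA in pH7.5 Tris buffer containing MgCl2, then compounds are added and emission is read once.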

[6] = qHTS for differential inhibitors of proliferation of Plasmodium falciparum line 7G8 (AID 1815);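 note: parasite growth measured after three days of incubation; plate controls were vehicle wells for no effect and reference inhibitor wells for full effect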
[7] = qHTS for differential inhibitors of proliferation of Plasmodium falciparum line 3D7 (AID 1876);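 note: parasite growth measured after three days of culture; 0% = vehicle wells and -100% = reference inhibitor wells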
[8] = qHTS for differential inhibitors of proliferation of Plasmodium falciparum line D10 (AID 1877);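 note: parasites grown with compound for 72 h before DNA staining; plate controls were vehicle wells for no effect and reference inhibitor wells for full effect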
[9] = qHTS for differential inhibitors of proliferation of Plasmodium falciparum line Dd2 (AID 1882); settings: Potency: Plasmodium falciparum Dd2 proliferation inhibition;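 note: plate controls were DMSO vehicle for no effect and 0.29 µM artemisinin for full effect; nearly all actives have a fitted effect of over 65% in size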
In short: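 SYBR Green DNA fluorescence (ex 485, em 535 nm) after overnight lysis quantifies parasite growth; compound exposure lasted 72 h at 37 C on infected red cells at 2.5% hematocrit, 0.3% parasitemia (final). Artemisinin 0.29 uM and vehicle wells define normalization.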

[10] = qHTS for differential inhibitors of proliferation of Plasmodium falciparum line HB3 (AID 1886); settings: Potency: Plasmodium falciparum HB3 proliferation inhibition;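 note: parasites grown with compound for 72 h before SYBR Green readout; plate controls were vehicle for no effect and reference inhibitor for full effect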
[11] = qHTS Assay for Modulators of Human Peripheral Myelin Protein 22 (PMP22) Expression/Activity (AID 1967; active = well fitted curve in the direction sought with a large enough effect in the signal ratio; the % refers to the signal ratio;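 note: 0% = untreated cells and 100% end not stated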)
In short: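 Readout is the corrected green/red luminescence ratio after 24 h compound exposure, normalised to untreated cells (0%). Engineered MSC80 mouse Schwann cells express green luciferase from the mouse Pmp22 promoter and red luciferase from EF-alpha as internal control.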

[12] = qHTS Assay for Lipid Storage Modulators (AID 1519; calls by dose curve; for activity change, negative = inhibition: % is set by controls: 0 for no effect and ±100 for the full control effect); settings: Drosophila S3 cells, BODIPY lipid droplet/cell ratio, laser cytometry, cells loaded with oleic acid
In short: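 Cells seeded at 5,000 per well were treated with compounds over a concentration series and loaded with oleic acid (400 uM, as added). Lipid droplet fluorescence (488 nm excitation, 500-530 nm channel) was read by laser-scanning cytometry and normalized to 20 uM Triacsin C.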

[13] = biological target: Endonuclease 4 (Escherichia coli (strain K12)) (UniProt P0A6C1); assay: Counterscreen for APE1 Inhibitors: qHTS Validation Assay for Inhibitors of Endonuclease IV (AID 1708); note: % is set by controls: 0 for no effect and ±100 for the full control effect
In short: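 Conditions: 2 nM enzyme, 50 nM TAMRA/BHQ-2 substrate, pH 7.5 Tris buffer with 2 mM MgCl2, RT. Compound preincubation 15 min; readout three fluorescence reads 60 s apart, third-minus-first.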

[14] = qHTS for differential inhibitors of proliferation of Plasmodium falciparum line GB4 (AID 1816); settings: Potency: Plasmodium falciparum GB4 proliferation inhibition;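 note: parasite growth measured after 72 h incubation; 0% = vehicle DMSO and -100% = reference inhibitor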
[15] = qHTS for differential inhibitors of proliferation of Plasmodium falciparum line W2 (AID 1883); settings: Potency: Plasmodium falciparum W2 proliferation inhibition;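 note: parasites grown with compound for 72 h before lysis and staining; 0% = vehicle wells and -100% = control inhibitor wells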
[16] = Cell Viability - LYMP2-020 (AID 986);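 note: potency is the fitted concentration of half-maximal effect; cells exposed to compound for 24 h at 37 °C; nearly all actives have a fitted effect of over 55% in size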
In short: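 Seed 2500 cells per well and incubate 5 hr at 37 C. Add compounds at a concentration series and incubate 24 hr at 37 C. Add CellTiter-Glo, wait 30 min at RT, read luminescence, and fit a Hill curve for AC50.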

[17] = Cell Viability - LYMP2-022 (AID 987); note: potency is the fitted concentration of half-maximal effect; nearly all actives have a fitted effect of over 55% in size
In short: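 Cells were seeded at 2500 per well, rested 5 hr at 37 C, and treated with titrated compounds for 24 hr at 37 C. Cellular ATP was then quantified by luciferase luminescence, and AC50 values were derived from Hill-modelled concentration-response curves.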

[18] = Cell Viability - LYMP2-024 (AID 988); note: potency is the fitted concentration of half-maximal effect; nearly all actives have a fitted effect of over 60% in size
In short: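 qHTS cytotoxicity, human lymphoblastoid line, complete medium; 24 h cpd treatment, 37 C; CellTiter-Glo ATP luminescence readout; tetraoctylammonium bromide positive control; AC50 via Hill fit.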

[19] = Cell Viability - LYMP2-026 (AID 989);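 note: potency is the fitted concentration of half-maximal effect; cells exposed to compound for 24 h at 37 °C; nearly all actives have a fitted effect of over 50% in size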
In short: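 Cells are seeded at 2500 per well and held 5 hr at 37 C. Compounds are added in concentration series for 24 hr, then CellTiter-Glo reagent is applied and luminescence read.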

[20] = Cell Viability - LYMP1-002 - Assay at 24 hr (AID 993); note: potency is the fitted concentration of half-maximal effect
In short: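 Acute toxicity is measured as concentration-dependent loss of cellular ATP in a human lymphoblastoid line (Coriell LYMP1-002) after 24 h treatment in complete medium. ATP is quantified by luciferase luminescence and AC50 derived by Hill modelling.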

[21] = measured here: cell count channel max response
[22] = measured here: lipid channel max response

Nc1cc(Cl)c(NC2=NCCN2)c(Cl)c1
inactive: outcome [1] | outcome [2] | outcome [3] | Potency [4] | outcome [5] | Potency [6] | Potency [7] | Potency [8] | Potency [9] | Potency [10] | outcome [11]

C1CCc2nnnn2CC1
inactive: outcome [1] | outcome [2] | outcome [3] | activity change, negative = inhibition ([12]; at 25.7 µM (top of the series)) 0.501% | activity change, negative = inhibition ([12]; at 57.5 µM (top of the series)) 0.8% | Potency [4] | outcome [5] | outcome [13] | Potency [6] | Potency [14] | Potency [7] | Potency [8] | Potency [9] | Potency [15] | Potency [10] | outcome [11]
18% and 12.4%: max response [12, 22]
12.5% and 9.15%: max response [12, 21]

CC(C)COC(=O)OCN1C(=O)CN(CCN2CC(=O)N(COC(=O)OCC(C)C)C(=O)C2)CC1=O
4.19%: max response [12, 22]
3.57%: max response [12, 21]
inactive: outcome [1] | outcome [2] | outcome [3] | activity change, negative = inhibition ([12]; at 57.5 µM (top of the series)) 1.23% | outcome [5] | outcome [13] | Potency [6] | Potency [14] | Potency [7] | Potency [8] | Potency [9] | Potency [10]

CC(C)NC[C@@H](O)COc1cccc2ccccc12
inactive: outcome [13]

CNCCC=C1c2ccccc2CCc2ccccc21
inactive: outcome [13]

C[N+]1(CCCCC[N+]2(C)CCCC2)CCCC1
inactive: Potency [8]

NC(=NCCCCCCN=C(N)/N=C(\N)Nc1ccc(Cl)cc1)/N=C(\N)Nc1ccc(Cl)cc1
active: Potency [16] 39.8 µM | Potency [17] 39.8 µM | Potency [18] 39.8 µM | Potency [19] 50.1 µM | Potency [20] 39.8 µM
